From PubChem BioAssay AID540276 (National Center for Advancing Translational Sciences (NCATS), 2011)
Where “and” joins values, the source holds several entries; their conditions need not be identical. Identical values can stand only once. About 5,400 (1.8%) of roughly 300,000 compounds were called active. Inconclusive results (about 28%) are left out. This is one part of a sample in which actives are shown more often than they occur. Calls follow the shape of the full dose curve; tested in HEK293 cells. Some compounds were tested as several samples or in several runs, with calls that do not always agree.

experiment: qHTS for inhibitors of binding or entry into cells for Marburg Virus; conditions: Marburg virus pseudotyped entry inhibition, cell reporter; series mostly up to 37.8 µM; activity change, negative = inhibition: at the top concentration
% is scaled to controls: 0 for no effect and ±100 for the full control effect; potency is read from the fitted curve at half-maximal effect.

Row | Structure (SMILES) | Potency | activity change, negative = inhibition
1 | Cc1nn(-c2ccccc2)c(C)c1NC(=O)COC(=O)Cc1ccccc1 |  | -0.499% (inactive)
2 | CCOC(=O)c1sc2nc(CSc3ccccc3)[nH]c(=O)c2c1C | 8.91 µM (active) | 
3 | O=C(CC(O)(C(F)(F)F)C(F)(F)F)Nc1ccc(Cl)c(Cl)c1 | 3.26 µM (active) | 
4 | CCOc1ccc(CN2CCN(Cc3ccc4cc(F)ccc4n3)CC2CCO)cc1 (stereo not given) | 10 µM (active) | 
5 | COc1ccccc1C(=O)NCCC(=O)NCC(c1ccco1)N1CCCCC1 (stereo not given) |  | 0.853% (inactive)
6 | CCCOC(=O)CSC1=C(C#N)[C@H](c2ccccc2OCC)[C@H](C#N)C(=O)N1 |  | 3.94% (inactive)
7 | CC(C)Oc1ccc(S(=O)(=O)N2CCOCC2)cc1NC(=O)C1CSC2(C)CCC(=O)N12 (stereo not given) |  | -14.7% [at 46.1 µM] (inactive)
8 | COc1cc(/C=N/NC(=O)c2cccnc2)ccc1OC(=O)c1cccc(Br)c1 |  | 2.52% (inactive)
9 | CSc1ccc(S(=O)(=O)N2CCC(C(=O)NCc3ccncc3)CC2)cc1 |  | 19% [at 46.1 µM] (inactive)
10 | CCOc1ccc(NC(=O)CN(C)C(=O)c2cccc(S(=O)(=O)N3CCCC3)c2)cc1OCC |  | -1.71% [at 46.1 µM] (inactive)
11 | CC(C)c1ccc(S(=O)(=O)N2CCN(C(=O)CN3C(=O)NC(C)(c4ccccc4)C3=O)CC2)cc1 (stereo not given) |  | 0.605% (inactive)
12 | CCOC(=O)c1ccc(NC(=O)CSc2ncccn2)cc1 |  | 5.39% (inactive)
13 | CCOC(=O)CC1=C(C(=O)OCC)[C@H](c2cc(OC)c(OC)cc2OC)C(C#N)=C(N)O1 |  | 0.118% (inactive)
14 | CSc1nc2ccc(C)cc2c(=O)n1-c1cccnc1 |  | 0.18% [at 46.1 µM] (inactive)
15 | COc1ccc(CCNC(=O)COC(=O)c2ncc(Cl)c(Cl)c2Cl)cc1OC | inactive | 
16 | Cc1cc(N/N=C\c2ccc(Br)cc2)nc(-n2nc(C)cc2C)n1 | 2.24 µM (active) | 
17 | CN1C(CC(=O)Nc2ccc(Br)cc2)c2ccccc2CC1(C)C (stereo not given) | 11.2 µM (active) | 
18 | COc1ccc(OC)c(Cc2cnc3nc(N)nc(N)c3c2C)c1 | 0.112 µM (active) | 
19 | COC(CNC(=O)c1ccc2c(c1)ncn2-c1cc(C)cc(C)c1)OC |  | 0.48% [at 46.1 µM] (inactive)
20 | O=C(C1C=CC(C(=O)N2CCOCC2)S1)N1CCOCC1 (stereo not given) |  | 19.3% [at 46.1 µM] (inactive)
21 | COc1cc(-c2noc(C3CCCN(S(=O)(=O)c4cccc(Cl)c4)C3)n2)cc(OC)c1OC (stereo not given) | inactive and 9.2 µM (active) | 
22 | C/C(=N\NC(=O)Cc1ccc(Br)cc1)c1cccnc1 |  | 7.54% [at 46.1 µM] (inactive)
23 | O=c1nc(NO)ccn1C1CCCO1 (stereo not given) |  | 5.3% (inactive)
24 | COc1cccc(N(CC(=O)NC2CCCCCC2)S(=O)(=O)c2ccccc2)c1 |  | 15.1% (inactive)
25 | O=C(NNc1c2ccccc2nc2ccccc12)c1cc2ccccc2cc1O | 3.16 µM (active) | 

Row | Structure (SMILES) | Potency | activity change, negative = inhibition
26 | COc1ccc(C2(CNC(=O)C(c3ccccc3)c3ccccc3)CCOCC2)cc1OC |  | -26.8% (inactive)
27 | NC(=O)C1CCN(C(=O)c2cn(-c3ccccc3)nc2-c2cccnc2)CC1 |  | 7.53% (inactive)
28 | CC(=O)N1CCOc2ccc(S(=O)(=O)N3CCC(C(=O)Nc4ccccc4F)CC3)cc21 |  | -3.88% [at 46.1 µM] (inactive)
29 | O=c1[nH]c(NCCO)nnc1Cc1ccc(Cl)cc1 |  | -1% (inactive)
30 | CCSc1nsc(NC(=O)Nc2cccc(C(C)=O)c2)n1 | 10 µM (active) | 
31 | Cc1ccccc1N1CCN(C(=O)c2cccnc2)CC1 |  | 4.39% [at 46.1 µM] (inactive)
32 | CCCCOc1ccc(CSC(=N)N)cc1[N+](=O)[O-] | 14.1 µM (active) | 
33 | O=C1c2ccccc2C(=O)N1CCCCCCN1C(=O)c2ccccc2C1=O |  | 11.3% [at 46.1 µM] (inactive)
34 | Cc1cccc(C=CC(=O)c2ccc(Cl)cc2)c1 |  | -22.1% (inactive)
35 | Cc1ccc(S(=O)(=O)NC2CCCCCC2)cc1 |  | 7.12% (inactive)
36 | COc1cc2[nH]c(=S)n(Cc3ccc(C)o3)c(=O)c2cc1OC |  | -7.92% (inactive)
37 | Cn1c(CCNS(=O)(=O)c2ccc(F)cc2)nnc1SCc1cccnc1 |  | -1.17% [at 46.1 µM] (inactive)
38 | CCCCN1C2CCC1CC(OC(c1ccc(F)cc1)c1ccc(F)cc1)C2 (stereo not given) | 3.55 µM (active) | 
39 | CCN(CCCNC(=O)CSc1cc(=O)n(C)c2cc(Cl)ccc12)c1cccc(C)c1 |  | -7.94% [at 46.1 µM] (inactive)
40 | COc1ccc(S(=O)(=O)NCCc2c[nH]c3ccccc23)cc1OC |  | -2.61% [at 46.1 µM] (inactive)
41 | Cc1cc(C(=O)NNC(=O)c2cccc(S(=O)(=O)N3CCOCC3)c2)c2ccccc2n1 |  | -20.8% [at 46.1 µM] (inactive)
42 | COc1ccc(S(=O)(=O)N2CCN(CC(=O)N3CCOCC3)CC2)cc1OC |  | -5.82% (inactive)
43 | O=C(COC(=O)c1cccnc1Cl)Nc1ccc(S(=O)(=O)N2CCOCC2)cc1 |  | -6.23% [at 46.1 µM] (inactive)
44 | CN(C)CCCNC(=O)/C=C/c1ccc(OCc2c(F)cccc2Cl)cc1 | 3.98 µM (active) | 
45 | CN(C)c1ccc(CSc2ccccc2)cc1 |  | 5.47% (inactive)
46 | O=C1C2C3C=CC(C3)C2C(=O)N1c1ncc([N+](=O)[O-])s1 (stereo not given) |  | 2.32% [at 46.1 µM] (inactive)
47 | Cc1ccc(NC(=O)CSc2nnc(CNC(=O)c3ccccc3F)o2)cc1Cl |  | 21.5% [at 46.1 µM] (inactive)
48 | CC(C)(C)C(=O)Cn1c(NCCO)nc2ccccc21 |  | 8.41% (inactive)
49 | O=C(NCCN1CCOC1=O)C1CCC(=O)N(CCc2ccc(Cl)cc2)C1 (stereo not given) |  | -1.16% (inactive)
50 | COc1ccc(/C=C/C(=O)NC(=S)N2CCCC(C(N)=O)C2)cc1 (stereo not given) |  | -0.358% [at 46.1 µM] (inactive)
